MPTP block – mitochondrial permeability transition pore inhibitors, primary screen, biochemical, isolated mouse mitochondria, absorbance. inhibition, % at 10 µM. 360,000 compounds, 1.4% hits. AID 602449, 2012. Ca2+ swelling absorbance, 30 min;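 active = inhibition of 50% or more, scaled per plate between neutral and stimulator controls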;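 note: 0% = DMSO wells given calcium and 100% = 1 mM EGTA wells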
NR3A LBD binder – binders of NR3A ligand-binding domain, primary screen, biophysical, differential scanning fluorimetry, uHTS. Glutamate receptor ionotropic, NMDA 3A (GRIN3A) ligand-binding domain. NR3A LBD differential scanning fluorimetry, Tm shift; 0% = protein alone, 100% = glycine-bound protein. Tm shift relative to glycine control, % at 25 µM. 340,000 compounds, 2.5% hits. AID 1259313, 2017;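 active = melting temperature shift of at least 10% of the positive control shift, at one fixed dose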
FAS TE block – FAS thioesterase domain inhibitors, primary screen, biochemical, fluorescence intensity, uHTS; Fatty acid synthase (Homo sapiens), P49327; recombinant FAS-TE, OMFH fluorogenic substrate, fluorescence endpoint; inhibition, % at 15 µM; 360,000 compounds, 0.67% hits; AID 602261, 2012;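 active = compounds whose normalised, plate-corrected inhibition of enzyme fluorescence in the single-dose primary screen is 50% or more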;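 note: 0% = DMSO with enzyme and 100% = substrate without enzyme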
MIN6 prolif – inducers of MIN6 beta-cell proliferation, primary screen, ATP luminescence, uHTS. MIN6 cells proliferation, ATPlite luminescence, 48 h; cells starved in 0.2% serum; 100% = growth in 10% serum. proliferation, % at 10 µM. 330,000 compounds, 0.29% hits. AID 2380, 2010;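 active = compounds whose signal lies at least 3.5 SD above the mean of all wells on their plate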;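 note: 0% = DMSO-treated cells in low-serum medium and 100% = 10% serum control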
p-CIP stab down – p/CIP-EGFP fusion destabilizers, primary screen, fluorescence, F442A cells; Q05BA5; 16 h; decrease of EGFP signal, % at 10 µM; 290,000 compounds, 0.01% hits; AID 1984, 2009;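 active = EGFP signal decrease of at least 30% at 10 µM or well 3 SD below plate mean, unless failing retest; inactive = the rest, including hits failing retest or dose response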
Target sequence (Q05BA5 1-1403): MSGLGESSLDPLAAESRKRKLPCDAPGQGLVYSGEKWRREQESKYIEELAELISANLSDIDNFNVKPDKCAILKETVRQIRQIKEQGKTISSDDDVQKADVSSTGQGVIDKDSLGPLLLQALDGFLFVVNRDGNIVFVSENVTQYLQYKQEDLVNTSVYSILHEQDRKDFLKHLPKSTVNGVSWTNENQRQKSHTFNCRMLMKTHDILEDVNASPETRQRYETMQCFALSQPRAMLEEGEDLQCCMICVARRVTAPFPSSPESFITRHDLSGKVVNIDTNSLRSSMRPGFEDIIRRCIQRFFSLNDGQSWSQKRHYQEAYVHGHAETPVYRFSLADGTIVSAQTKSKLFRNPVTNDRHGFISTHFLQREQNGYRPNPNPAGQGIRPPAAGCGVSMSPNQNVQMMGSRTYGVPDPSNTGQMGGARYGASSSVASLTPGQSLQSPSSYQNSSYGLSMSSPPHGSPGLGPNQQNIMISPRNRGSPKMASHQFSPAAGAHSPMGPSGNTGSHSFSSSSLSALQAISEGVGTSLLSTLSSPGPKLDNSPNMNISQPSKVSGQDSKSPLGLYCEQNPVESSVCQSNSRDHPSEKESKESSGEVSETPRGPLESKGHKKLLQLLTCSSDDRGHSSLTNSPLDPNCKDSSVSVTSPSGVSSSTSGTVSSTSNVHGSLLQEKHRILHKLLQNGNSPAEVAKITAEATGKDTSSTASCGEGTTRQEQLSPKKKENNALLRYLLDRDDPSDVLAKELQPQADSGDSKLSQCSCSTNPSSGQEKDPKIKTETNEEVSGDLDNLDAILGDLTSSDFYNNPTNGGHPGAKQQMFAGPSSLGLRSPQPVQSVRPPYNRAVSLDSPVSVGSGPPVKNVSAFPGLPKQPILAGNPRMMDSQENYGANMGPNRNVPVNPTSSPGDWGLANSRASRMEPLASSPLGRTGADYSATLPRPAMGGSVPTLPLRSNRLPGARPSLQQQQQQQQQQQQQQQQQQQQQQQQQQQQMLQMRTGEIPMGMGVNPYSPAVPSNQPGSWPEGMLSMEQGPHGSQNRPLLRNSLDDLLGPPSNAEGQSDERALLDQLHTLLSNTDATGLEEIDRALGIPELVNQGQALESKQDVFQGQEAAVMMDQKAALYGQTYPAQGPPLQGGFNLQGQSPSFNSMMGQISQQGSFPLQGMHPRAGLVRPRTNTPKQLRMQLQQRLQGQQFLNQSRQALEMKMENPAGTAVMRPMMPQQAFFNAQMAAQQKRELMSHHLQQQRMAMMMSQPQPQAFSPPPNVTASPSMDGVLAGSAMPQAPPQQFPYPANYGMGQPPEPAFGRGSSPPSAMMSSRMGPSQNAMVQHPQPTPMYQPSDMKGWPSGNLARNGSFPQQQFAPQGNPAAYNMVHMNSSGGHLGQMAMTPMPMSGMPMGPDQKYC
FAS-TE inh conf – FAS thioesterase domain inhibitors, confirmation, biochemical, fluorescence intensity, single concentration. shares compounds with FAS TE block. recombinant FAS-TE, OMFH fluorogenic substrate. inhibition, % at 15 µM. 2,300 compounds, 45% hits. AID 624325, 2012;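 active = compounds inhibiting the enzyme by at least 50% at 15 µM in any one of the replicates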;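 note: 0% = enzyme with DMSO only and 100% = wells lacking enzyme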
Starred values were filed as active, the others as inactive; x = no result shown. This is a sample that favours compounds with a hit; in the whole collection about 4.1% have one here.

SMILES	MPTP block	NR3A LBD binder	FAS TE block	MIN6 prolif	p-CIP stab down	FAS-TE inh conf
COc1cccc(C(=O)N/N=C2\SCC(=O)N2Cc2ccc3c(c2)OCO3)c1	2	-2	0	2	0	x
CC(C)CNC(=O)C1(C)CCCN1C(=O)c1cc2ccccc2s1 (stereo not given)	0	x	-8	x	x	x
N#Cc1ccc(NC(=O)CSc2nc3[nH]c(=O)cc(O)c3s2)cc1	0	-2	-4	0	x	x
CCCNC(=O)c1nnsc1S(=O)(=O)c1ccc(Cl)cc1	-1	-2	53*	-5	7	70*
COc1ccc(S(=O)(=O)N2CCC(CN3C(=O)c4cccc5cccc(c45)C3=O)CC2)cc1	2	-1	63*	0	5	25
COCCOc1ccc(C(F)(F)F)cc1NC(=O)Cc1ccc(S(=O)(=O)N2CCOCC2)s1	-2	-3	65*	-1	x	69*
Cc1cccn2c(=O)nc(SCC(=O)N3N=C(c4cccs4)CC3c3ccc(F)cc3)nc12 (stereo not given)	-2	0	54*	-6	x	41
CC(=O)Nc1ccc(S(=O)(=O)N(C)CC(=O)OCC(=O)N2CCCCC2)cc1	-1	-1	-8	3	x	x
CCCN(Cc1cc2cc(C)ccc2[nH]c1=O)C(=O)c1ccccn1	1	-1	-5	-1	10	x
CCCS(=O)(=O)NC(=O)C1(C)CCCN(C(=O)c2ccc(C(=O)OC)cc2)C1 (stereo not given)	-1	x	-8	x	x	x
O=C(c1ccc2c(c1)OCO2)N1CCC2(CC1)Oc1ccc(F)cc1C(=O)C21CC(c2ccccc2)=NO1 (stereo not given)	1	-2	67*	-8	4	19
COc1ccc2c(c1)CC/C(=C/c1ccco1)C2=O	9	1	16	0	-13	x
CC(C)(C)CNC(=O)c1cc2c(Br)ccc(Br)c2nc1N	5	x	4	x	x	x
Cc1ccc(S(=O)(=O)NC2=NCN(CCOC(=O)c3ccccc3)CN2)cc1	-3	-1	-5	2	0	x
CCCC(C)C1c2c(c(C)c(C)oc2=O)Oc2c(C)c(C)oc(=O)c21 (stereo not given)	0	-4	59*	-1	x	56*
CN1CCc2c(n(CC(O)CNCc3ccccc3)c3ccccc23)C1=O (stereo not given)	-1	-1	-6	-1	5	x
Cc1cc(C)c(C#N)c(N2CCN(CCOc3ccc(Cl)cc3)CC2)n1	1	-4	50*	-2	-34	33
O=C(COC(=O)C1CC2C=CC1C2)Nc1ccccc1F (stereo not given)	0	0	-6	4	-12	x
S=C(Nc1ccc2c(c1)OCCO2)Nc1ccccc1Cl	-1	3	-1	-5	-12	x
Cc1ccc(C)c(N2CCN(C(C(=O)NC3CCCC3)c3ccco3)CC2)c1 (stereo not given)	0	x	x	x	x	x
CN(C(=O)c1ccc(NC(=O)Cc2ccc(NC(=O)C3CCCN(S(=O)(=O)c4cccc([N+](=O)[O-])c4)C3)cc2)cc1)C1CCCC1 (stereo not given)	1	6	66*	x	x	-3
COc1cccc(-n2c(CN3CCN(c4ccccc4)CC3)nc3ccc([N+](=O)[O-])cc3c2=O)c1	2	5	72*	0	0	31*
COc1cccc(C(C(=O)NC(C)(C)C)N(Cc2ccc(C)cc2)C(=O)CCC(=O)Nc2cc(C)on2)c1OC (stereo not given)	0	-1	1	0	4	x
C[C@@H]1CCCCO[C@H](CN(C)S(=O)(=O)c2cn(C)cn2)[C@@H](C)CN([C@H](C)CO)C(=O)c2cc(NC(=O)c3ccncc3)ccc2O1	-1	x	-10	x	x	x
COc1cc(S(=O)(=O)Nc2ccc(C)cc2)ccc1N=Cc1c(C)[nH]n(-c2ccc(C)cc2)c1=O	-1	28*	77*	0	8	11
SMILES	MPTP block	NR3A LBD binder	FAS TE block	MIN6 prolif	p-CIP stab down	FAS-TE inh conf
O=C(COc1ccccc1)Nc1nc(-c2ccc(S(=O)(=O)N3CCOCC3)cc2)cs1	-2	-3	86*	-2	-11	58*
CC[C@@]12C(=O)N(c3cccc(Br)c3)C(=O)N1[C@H](c1ccc(F)cc1)[C@@H]1C(=O)N(C3CCCCC3)C(=O)[C@@H]12	0	-3	52*	-4	x	24
Cc1ccc(Oc2cc(NC(=O)CCCn3nc([N+](=O)[O-])c(Cl)c3C)cc([N+](=O)[O-])c2)cc1	44	10	37	-6	-4	x
CCOc1ccc(N(CC(=O)N/N=C/c2ccccn2)S(=O)(=O)c2ccc(Cl)cc2)cc1	1	-12	61*	-6	-5	66*
CC(CCc1ccccc1)NC(=O)c1ccc(C(=O)NC(C)CCc2ccccc2)cc1 (stereo not given)	1	1	-10	-1	10	x
N#Cc1cc(Oc2ccc(Cl)cc2)c(N2CCOCC2)cc1C#N	3	1	67*	0	x	30*
COc1ccc2c(c1)c(CC(=O)Nc1ccc(C(C)=O)cc1)c(C)n2C(=O)c1ccc(Cl)cc1	38	10	54*	-2	-1	30
COc1ccccc1NC(=O)COC(=O)c1cc([N+](=O)[O-])ccc1N1CCCC1	-1	-10	70*	1	x	63*
CC(/C=N/NC(=O)c1cccc(F)c1)=C\c1ccccc1	0	5	4	-5	-7	x
CCn1cc(C(=O)NCc2ccco2)c(=O)c2cc(S(=O)(=O)N3CC(C)CC(C)C3)ccc21 (stereo not given)	5	-4	78*	-6	1	87*
COc1ccccc1NC(=O)c1nc(S(=O)(=O)Cc2ccccc2)ncc1Cl	-2	6	55*	-8	-14	19
Cc1cc2c(cc1C)C(c1cccc([N+](=O)[O-])c1)CC(=O)N2 (stereo not given)	-2	-3	60*	1	-8	79*
